# Experimental data reported in PubChem BioAssay (NCI).
# The panel holds about 79,000 compounds, 15% with a hit somewhere; the sample as a whole holds those more often. A number with no mark means an inactive call. Cut-off read from the data, not from the text of the source: active = growth inhibition above about 70%; inactive = the rest.
# Assay: NCI Yeast Anticancer Drug Screen. Data for the bub3 strain (AID 167)
# Conditions: S. cerevisiae bub3 mutant strain, at 50.0 µM, hits give high values
# Procedure, shortened: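 Whole-cell yeast assay. The mutant strain was incubated with compounds, and growth inhibition was determined by comparison with vehicle-treated cells.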
row,SMILES,growth inhibition [%]
1,Cc1ccc2ccc(-c3cc4ccccc4s3)nc2c1,-9.5
2,Cc1nn(C)c(NC(=O)c2ccccc2O)c1SC#N,35.2
3,O=C(CCC(=O)Nc1cc(Cl)ccc1Cl)CC(=O)c1ccc(Cl)cc1,-1.65
4,C=CCOC(=O)/C=C\c1ccccc1OC,14.8
5,CCC(c1ccc(N(CC)CC)cc1[N+](=O)[O-])c1ccc(N(CC)CC)cc1[N+](=O)[O-],28.9
6,CCCCCC(Cl)(CC)CCCCC,1.45
7,CN(C)c1ccc(N=C2C=CC(=C(C#N)C#N)c3ccccc32)cc1,-20.9
8,O=c1c2cc([N+](=O)[O-])ccc2[nH]n1Cc1ccccc1Cl,6.6
9,CCCCNc1ccc(S(=O)(=O)c2ccc(NCCCC)c([N+](=O)[O-])c2)cc1[N+](=O)[O-],2.35
10,O=C1/C(=C/c2ccc(F)cc2)CC/C1=C\c1ccc(F)cc1,-13.8
11,COC1CCC(OC)(C(=O)NN)O1 (stereo not given),-57.2
12,CC(C)(C)N(OC(=O)c1ccccc1)C(=O)c1ccccc1,0.6
13,O=C1NC(=O)C2(CCCC2=Nc2ccc(Br)cc2)C2C=CN(Cc3ccccc3)C=C12 (stereo not given),3.65
14,C=Cc1ccc(S(N)(=O)=O)cc1,-12.7
15,Cc1cccc(NC(=O)Nc2ccccc2)n1,-18.9
16,CC(C)(CO)[C@@H](O)C(=O)NCCC(=O)O,-27
17,O=S1(=O)C(c2ccc(F)cc2)=C(O)c2cc3ccccc3nc21,-8.85
18,S=C1NC=CC(S)N1 (stereo not given),11.2
19,COc1ccc(CC(=O)NC(N)=O)cc1,-6.1
20,OCC1CC=CCC1 (stereo not given),-27.1

row,SMILES,growth inhibition [%]
1,C=C(C)c1ccc(C(=C)C)cc1,-23.9
2,Nc1nc2c(C(=O)NCc3cccs3)nnn2c2cccc(Cl)c12,-20.3
3,CC1(c2cccc[n+]2Cc2ccc(Cl)c(Cl)c2)OCCO1,-2.2
4,CCOc1ccc(C2OCC(C)O2)cc1OC (stereo not given),-0.5
5,COc1cccc(C(N)C(=O)O)c1 (stereo not given),-12.4
6,CC(C)/C=C1\CCC(CN2CCCC2)C1=O (stereo not given),40.7
7,CC(=O)N(C)c1ccc(NC(=O)Nc2c(C)cccc2C)cc1,19.6
8,CC1=CC[P+](Cc2ccccc2)(c2ccccc2)C1 (stereo not given),8.2
9,COc1cc(C(c2ccc(O)c(OC)c2)c2ccc(O)c(OC)c2)ccc1O,4.95
10,CC(C)(C)CC(C)(C)c1ccc(OCCOc2ccc(S(=O)(=O)O)cc2[N+](=O)[O-])cc1,-8.85
11,c1ccc(-c2cc(-c3ccccc3)nc(-c3ccccc3)c2)cc1,9.65
12,COc1cc2oc(-c3ccc(O)cc3)c(OC3OC(C)C(O)C(O)C3O)c(=O)c2c(O)c1OC (stereo not given),-7.95
13,O=C1C=C(NCCc2ccccc2)c2ccccc2C1=O,40.4
14,c1cc2c3c(cccc3c1)-c1nc3c(ccc4ccccc43)nc1-2,10.4
15,COc1cc(OC)c(C(=O)/C=C/c2ccccc2)c(O)c1OC,-15.1
16,O=C(O)[C@H](c1ccccc1)[C@@H](C(=O)O)c1ccccc1,-53.8
17,Nc1nc(N)nc(-c2ccc([N+](=O)[O-])o2)n1,12.2
18,COc1ccc(C(CCl)(CCl)c2ccc(OC)cc2)cc1,31.6
19,Cn1c2ccccc2c(=S)c2c(O)cc3c(c21)C=CC(C)(C)O3,9.85
20,NC(=Nc1ccc(S(=O)(=O)Nc2cnccn2)cc1)/N=C(/N)Nc1ccc(Br)cc1,-5.65

# Assay: NCI Yeast Anticancer Drug Screen. Data for the mlh1 rad18 strain (AID 175)
# Conditions: S. cerevisiae mlh1 rad18 strain growth inhibition; at 50.0 µM; hits give high values
# Procedure, shortened: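 Read-out is yeast growth inhibition, calculated against vehicle-only controls. The compound was applied to a strain engineered with DNA damage repair alterations.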
row,SMILES,growth inhibition [%]
1,Cc1ccc2ccc(-c3cc4ccccc4s3)nc2c1,-6.1
2,Cc1nn(C)c(NC(=O)c2ccccc2O)c1SC#N,10.4
3,O=C(CCC(=O)Nc1cc(Cl)ccc1Cl)CC(=O)c1ccc(Cl)cc1,-6.75
4,C=CCOC(=O)/C=C\c1ccccc1OC,-3.3
5,CCC(c1ccc(N(CC)CC)cc1[N+](=O)[O-])c1ccc(N(CC)CC)cc1[N+](=O)[O-],20.1
6,CCCCCC(Cl)(CC)CCCCC,-8.85
7,CN(C)c1ccc(N=C2C=CC(=C(C#N)C#N)c3ccccc32)cc1,-50
8,O=c1c2cc([N+](=O)[O-])ccc2[nH]n1Cc1ccccc1Cl,-4.45
9,CCCCNc1ccc(S(=O)(=O)c2ccc(NCCCC)c([N+](=O)[O-])c2)cc1[N+](=O)[O-],-9.8
10,O=C1/C(=C/c2ccc(F)cc2)CC/C1=C\c1ccc(F)cc1,-9.3
11,COC1CCC(OC)(C(=O)NN)O1 (stereo not given),-0.6
12,CC(C)(C)N(OC(=O)c1ccccc1)C(=O)c1ccccc1,14.4
13,O=C1NC(=O)C2(CCCC2=Nc2ccc(Br)cc2)C2C=CN(Cc3ccccc3)C=C12 (stereo not given),35.2
14,C=Cc1ccc(S(N)(=O)=O)cc1,-2.25
15,Cc1cccc(NC(=O)Nc2ccccc2)n1,-10.1
16,CC(C)(CO)[C@@H](O)C(=O)NCCC(=O)O,-23.9
17,O=S1(=O)C(c2ccc(F)cc2)=C(O)c2cc3ccccc3nc21,23.2
18,S=C1NC=CC(S)N1 (stereo not given),-1.35
19,COc1ccc(CC(=O)NC(N)=O)cc1,5.15
20,OCC1CC=CCC1 (stereo not given),11.6

row,SMILES,growth inhibition [%]
1,C=C(C)c1ccc(C(=C)C)cc1,-40.5
2,Nc1nc2c(C(=O)NCc3cccs3)nnn2c2cccc(Cl)c12,7.05
3,CC1(c2cccc[n+]2Cc2ccc(Cl)c(Cl)c2)OCCO1,14.2
4,CCOc1ccc(C2OCC(C)O2)cc1OC (stereo not given),11.7
5,COc1cccc(C(N)C(=O)O)c1 (stereo not given),-17.4
6,CC(C)/C=C1\CCC(CN2CCCC2)C1=O (stereo not given),63.5
7,CC(=O)N(C)c1ccc(NC(=O)Nc2c(C)cccc2C)cc1,15.6
8,CC1=CC[P+](Cc2ccccc2)(c2ccccc2)C1 (stereo not given),8.8
9,COc1cc(C(c2ccc(O)c(OC)c2)c2ccc(O)c(OC)c2)ccc1O,24.9
10,CC(C)(C)CC(C)(C)c1ccc(OCCOc2ccc(S(=O)(=O)O)cc2[N+](=O)[O-])cc1,37.2
11,c1ccc(-c2cc(-c3ccccc3)nc(-c3ccccc3)c2)cc1,1.6
12,COc1cc2oc(-c3ccc(O)cc3)c(OC3OC(C)C(O)C(O)C3O)c(=O)c2c(O)c1OC (stereo not given),-74.6
13,O=C1C=C(NCCc2ccccc2)c2ccccc2C1=O,-5.1
14,c1cc2c3c(cccc3c1)-c1nc3c(ccc4ccccc43)nc1-2,12.3
15,COc1cc(OC)c(C(=O)/C=C/c2ccccc2)c(O)c1OC,30.6
16,O=C(O)[C@H](c1ccccc1)[C@@H](C(=O)O)c1ccccc1,-1.4
17,Nc1nc(N)nc(-c2ccc([N+](=O)[O-])o2)n1,41.6
18,COc1ccc(C(CCl)(CCl)c2ccc(OC)cc2)cc1,-9.9
19,Cn1c2ccccc2c(=S)c2c(O)cc3c(c21)C=CC(C)(C)O3,21.6
20,NC(=Nc1ccc(S(=O)(=O)Nc2cnccn2)cc1)/N=C(/N)Nc1ccc(Br)cc1,27.1
